Laboratory results from ChEMBL document CHEMBL4513216, “Probing the Open Global Health Chemical Diversity Library for Multistage-Active Starting Points for Next-Generation Antimalarials” (ACS Infect Dis, 2020).
Screen size: about 69,000 compounds; about 8,600 (12%) showed an effect of 50% or more. What follows is part of a selection rich in strong results, with near analogues and random picks from the rest.

system: Plasmodium berghei; test: Screen against P. berghei liver stage (PbLuc), transformed with Luciferase, at 10uM; format: functional, HepG2; details: tested at 10 uM

| SMILES | INHIBITION |
| --- | --- |
| O=C1COC2(CCN(Cc3cccs3)CC2)CN1c1ccccc1 | 26.8% |
| COCC(=O)NC(C)c1cccc(Br)c1 (stereo unspecified) | -60.9% |
| COc1cccc(Cl)c1C(C(=O)O)N1CCC(Cn2cccn2)CC1 (stereo unspecified) | -47% |
| Cn1cc(CN2CCCN(C(=O)c3cn4ccccc4n3)CC2)cn1 | 56.6% |
| COc1ccc(C(C)NC(=O)Cn2ccc(=O)n(C)c2=O)cc1OC (stereo unspecified) | 31.9% |
| COc1ncnc2c1CCN(Cc1cccs1)CC2 | -0.804% |
| Cc1c(C(=O)O)sc2nc(Cc3ccccc3)nc(N)c12 | -2.27% |
| Cc1nnc(NCCc2nc3ccc(F)cc3n2C)c(C#N)c1C | 34.1% |
| Cc1nc(CN(C)C2CCN(CCc3ccccn3)C2)no1 (stereo unspecified) | -41.6% |
| Cc1cnn(CC(=O)N2CCC(Nc3ccc(C)nn3)CC2)c1 | 39.95% |
| OC(CN1CCN(Cc2ccc(F)cc2)CC1)C1CC1 (stereo unspecified) | -0.113% |
| CCOc1ccc(S(=O)(=O)Nc2cnc(OC)nc2OC)cc1 | 81.1% |
| Cc1ccnc(C2CCN(C(=O)CCn3ncc4ccccc43)C2)n1 (stereo unspecified) | 5.11% |
| O=C(N1CCOCC1)N1CCc2ncc(CN3CCCCC3)n2CC1 | 15.9% |
| Cc1cc(C2CCCCCN2Cc2cn(C)nc2C)no1 (stereo unspecified) | 6.32% |
| CNC(=O)CS(=O)(=O)Cc1cc(Cl)c2c(c1)OCCCO2 | 6.14% |
| Cc1csc(C(C)(C)NCCNS(C)(=O)=O)n1 | -1.75% |
| Cc1cnn(CC2CN(CCCc3nc4ccccc4o3)CCO2)c1 (stereo unspecified) | -12.1% |
| CN(CCCc1cnn(C)c1)c1nccc(-c2cc(C(=O)O)ccn2)n1 | 21.2% |
| CCc1cc(CNC(=O)C2CCCN(C(=O)NCC(C)C)C2)[nH]n1 (stereo unspecified) | 22.5% |
| Cc1cc(C)nc(CN(C)C(=O)c2ccccc2C2CCNC2)c1 (stereo unspecified) | 47.2% |
| Cc1cnc(CC2COCCN(Cc3nccn3C)C2)cn1 (stereo unspecified) | 44.1% |

| SMILES | INHIBITION |
| --- | --- |
| Cc1cccc(Cn2cc(C)c(N)n2)c1 | 2.6% |
| CCCS(=O)(=O)N1CCOCC2(CCN(c3ccccn3)C2)C1 (stereo unspecified) | 20.5% |
| CCCNC(=O)C[S+]([O-])Cc1csc(C2CCCCC2)n1 (stereo unspecified) | 23% |
| O=C(c1ccco1)N1CCC2(CC1)C(=O)Nc1ccccc12 | 64.4% |
| CCS(=O)(=O)N1C[C@H]2CN(Cc3cccnc3)C(=O)[C@H]2C1 | -28.2% |
| CC1CN(C(=O)CN(Cc2ccccc2)C2CC2)CCO1 (stereo unspecified) | 15.6% |
| CN(C)CCN(C)C(=O)NC1CCC(Oc2ccccc2C#N)CC1 (stereo unspecified) | 34% |
| CC(C)C(=O)N1CCC(C)(c2cc(O)[nH]n2)CC1 | -4.87% |
| CN(C)CC(=O)Nc1ccc(C(=O)N(C)CCc2cn[nH]c2)cc1 | 38.2% |
| CN(C)c1ncccc1CNS(=O)(=O)c1cc(F)ccc1F | -27.8% |
| Cc1ccc(F)c(NCc2ccc(C(=O)N(C)C)[nH]2)c1 | -17.9% |
| COc1c(C2CCCN2CC(=O)Nc2cc(C)nn2C)c(C)nn1C (stereo unspecified) | 23.5% |
| CCOC1COC2(CCN(Cc3ccc(C)c(C)c3)CC2)C1 (stereo unspecified) | 30.9% |
| CCOCc1nc2c(c(NC(CC)c3ccnn3C)n1)CCNCC2 (stereo unspecified) | 40.6% |
| CN(C)c1cc(CC(NC(=O)C2CC2)c2ccccc2)nc(C2CC2)n1 (stereo unspecified) | 37.1% |
| Cc1ncsc1CN1CC[C@H]2OCC[C@@]2(C(=O)NCC2CC2)C1 | 53.4% |
| CN(C)C1CCC2(CCN(Cc3nccn3C)CC2)c2ccccc21 (stereo unspecified) | 66.3% |
| c1cnc(N2CCC3(CC2)CC(NCC2CC2)c2ccccc23)nc1 (stereo unspecified) | 88.1% |
| CCN(CC)c1ccc(CNC(=O)C2(C)CCOCC2)cc1F | -37.1% |
| COCCO[C@H]1CCN(Cc2cccs2)[C@H]1Cc1cccnc1 | 32.7% |
| CNC(=O)N1CC[C@@H]2CN(Cc3cccc(Cl)c3)S(=O)(=O)[C@@H]2CC1 | -2.17% |
| CCn1ccnc1CN1CCC(CCC(=O)Nc2ccccc2Cl)CC1 | 71.8% |

| SMILES | INHIBITION |
| --- | --- |
| OCCC[C@@H]1CN(c2ncc(Cl)cc2Cl)CC[C@@H]1N1CCOCC1 | 1.93% |
| COc1cc(-c2nc3c([nH]2)CCCNC3=O)ccc1OC(C)C | -125% |
| Cc1cccc(-c2nc(CN3CCCCC3Cn3cncn3)no2)c1 (stereo unspecified) | 13.9% |
| CCc1csc(C2CCCN(C(=O)c3ccccn3)C2)n1 (stereo unspecified) | 14.1% |
| CC1(c2ccc(Br)cc2)CC(=O)N(CCC#N)C1=O (stereo unspecified) | -12.2% |
| CCOC(=O)N1CCC(n2cc3[nH]cccc-3c2=O)CC1 | 9.63% |
| O=C(NC1CC1)C1=CC2(CCN(CCO)CC2)c2ccccc21 | 28.4% |
| Cc1nc(N2CCN(C)CC2)ncc1C(=O)N1CCCCCC1 | 51.7% |
| COc1cc(C2Nc3cc(Cl)ccc3C3=NCCN32)ccc1O (stereo unspecified) | -43% |
| CC(NCc1cc2cc(F)ccc2o1)c1nnc2n1CCCC2 (stereo unspecified) | 35% |
| Cc1cccc(Nc2cc(C3CCCN(CC(N)=O)C3)ccn2)n1 (stereo unspecified) | 81.55% |
| COCCCN1CC2(CCN(C(=O)c3ccc(=O)n(C)c3)CC2)CC1=O | -14.7% |
| O=C(O)CCc1cccc(C2CCCN2Cc2ccc(F)c(F)c2)n1 (stereo unspecified) | 58% |
| CN(C)CCNc1cc(-c2ccccc2C(N)=O)c2cc[nH]c2n1 | 15.8% |
| COCCn1ccc2c(NC(=O)c3n[nH]c4c3CCCC4)cccc21 | 14.8% |
| O=C(Cc1c[nH]c(=O)[nH]c1=O)N1CCCCC1CCc1ccccc1 (stereo unspecified) | -28% |
| CN1C(=O)C(C)(C)COc2cc(NS(=O)(=O)c3ccccc3F)ccc21 | 22.3% |
| Cc1nccc(N2CCC(=O)N(CC3CC3)C(C(C)C)C2)n1 (stereo unspecified) | 27.2% |
| COc1cc(CN2CCC(NC(=O)c3cccn3C)C2)cc(OC)c1 (stereo unspecified) | 44.9% |
| CCn1c(NCc2cccnc2)nc2c(C)nn(C)c2c1=O | -9.73% |
| Nc1nc2nc(C3CCCN(C(=O)c4cncs4)C3)ccc2s1 (stereo unspecified) | 18.3% |
| Fc1ccc(CN2CCCC(c3nccnc3-n3ccnc3)C2)cc1 (stereo unspecified) | 6.32% |

| SMILES | INHIBITION |
| --- | --- |
| O=C(O)c1cc(S(=O)(=O)Nc2cnn(C3CCOCC3)c2)ccc1F | 29.3% |
| Cc1ccc(C)c2c(O)cc(CN3CCC(=O)NCC3C)nc12 (stereo unspecified) | 3.69% |
| COc1ccc(CN2CCCC2)cc1Oc1cccc(C#N)n1 | 57.5% |
| Cc1[nH]c2ccccc2c1-c1ccnc(NCCN2CCCCC2)n1 | 61.9% |
| COCCNC(=O)[C@H]1CO[C@H]2CCN(Cc3cccs3)C[C@H]2C1 | 38.5% |
| CCC(=O)NCC(=O)NC(C)c1sc(-c2ccccc2F)nc1C (stereo unspecified) | -2.94% |
| Cc1cnc2n1CCN(C)C21CCN(CC2CC2)CC1 | 12.1% |
| COc1ccc(CCc2nnc(NC(=O)C3CC34CCC4)s2)cc1OC (stereo unspecified) | 4.32% |
| COc1ccc(C(=O)N2CCN(CCO)CC2)c(F)c1 | -61.4% |
| c1cc(CN2C[C@@H]3OCCN(CC4CC4)[C@@H]3C2)n[nH]1 | 59.3% |
| O=C(Nc1cnccn1)[C@H]1COC[C@H]2CN(c3ncc(F)cn3)C[C@H]21 | 67.4% |
| Cc1ccc(C(=O)CN2C(=O)c3ccccc3CS2(=O)=O)c(C)c1 | 65.3% |
| Cc1cccc(CN2C(=O)CCC23CCN(c2ccccn2)CC3)n1 | -11% |
| COc1ccc(CN2C[C@@H]3OCCN(CCN(C)C)[C@@H]3C2)cc1 | 26.4% |
| CN1[C@@H]2CC[C@H]1CN(C(=O)CCc1csc(N)n1)CC2 | 50.3% |
| Cc1ccc(CNC(=O)CN2CCCCC2Cn2cncn2)s1 (stereo unspecified) | -1.14% |
| CC(C)c1nccc(CN2CCCC(O)(CN(C)C)CC2)n1 (stereo unspecified) | -3.55% |
| COC(=O)[C@@H]1CCCN1C(=O)c1cn(CCCc2ccccc2)nn1 | 2.4% |
| COc1ccc(C(=O)N2CCN(C(=O)CCCc3cn[nH]c3)CC2)cc1 | 26.4% |
| CC(=O)N1CCC2(CC1)CC(C(C)C)=NO2 | 25.1% |
| Cc1cc(N2CCC(NC(=O)CCC3CCCO3)CC2)nc(C)n1 (stereo unspecified) | 62.2% |
| NC(=O)c1ccc(OCC(=O)N2CCCC(n3cccn3)C2)cc1 (stereo unspecified) | -25.9% |

| SMILES | INHIBITION |
| --- | --- |
| Cc1cc(C)nc(N2CCC(C(=O)Nc3n[nH]c(C)n3)CC2)n1 | 47.3% |
| CNC(=O)C1CN(Cc2cc(C)on2)CCN(C2CCOCC2)C1 (stereo unspecified) | -3.94% |
| CCOC1CCCN(C(=O)c2nn(-c3ccccc3F)cc2O)C1 (stereo unspecified) | 11.2% |
| Cc1noc(C)c1CN1CCc2ncnc(-c3ccncc3)c2CC1 | 90.1% |
| COCCc1noc(CN(C)C(=O)c2cccc(N3CCCC3=O)c2)n1 | 13.9% |
| CS(=O)(=O)N1CCCC(Cc2ccnc3ccncc23)CC1 (stereo unspecified) | 19.6% |
| COc1ccccc1C1CNC(=O)c2nc(-c3nccn3C)[nH]c2C1 (stereo unspecified) | 55.7% |
| Cc1sc2nc(CCN)nc(N(C)CCCC3CCCO3)c2c1C (stereo unspecified) | 43.2% |
| COc1ccc(C(C)N2CCC(OC)CC2)cc1Cl (stereo unspecified) | 42.4% |
| Cc1ncsc1CCN(C)C(=O)CN1CCOc2ccccc2C1 | 40.5% |
| CN1C(=O)C2(CCN(CCO)C2)c2ccccc21 (stereo unspecified) | 34.7% |
| CCC(Nc1ccc(Oc2ccccc2OC)cc1)C(N)=O (stereo unspecified) | -34.1% |
| COc1cccc(CC2CN(C3CCCCC3)CCO2)c1 (stereo unspecified) | 36.2% |
| CN(C)CCO[C@@H]1CC[C@H]2[C@H]1OCCN2C(=O)COc1ccccc1 | 22.2% |
| CC(C)n1cc(CN2CCCN(C(=O)c3ccco3)CC2)cn1 | 25.1% |
| CN1CCCCC1c1ncc2c(n1)CCN(Cc1ccccc1Cl)C2 (stereo unspecified) | 51.7% |
| CCn1nc(CNC(=O)C2CC(=O)N(C3CCCC3)C2)c2ccccc21 (stereo unspecified) | 30.1% |
| COc1ccc(CN2CCC3(CC2)CN(c2ccccn2)CCO3)cc1 | 26.4% |
